From PubChem
DAX1 inh-1 – NR0B1 (DAX1) inhibition. inhibition, % at 6.75 µM. HEK293 Gal4-DAX1 luciferase reporter, luminescence. P51843. 340,000 compounds, 0.99% hits;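 active = inhibition above the mean over all tested compounds plus 3 SD, cut at about 4.2% in these data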;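 also: 0% = DAX1-transfected cells with DMSO and 100% = empty-vector control cells with DMSO; inhibition shows as a rise in luminescence from relieved DAX1 repression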
Target sequence (P51843 207-470 limits assumed): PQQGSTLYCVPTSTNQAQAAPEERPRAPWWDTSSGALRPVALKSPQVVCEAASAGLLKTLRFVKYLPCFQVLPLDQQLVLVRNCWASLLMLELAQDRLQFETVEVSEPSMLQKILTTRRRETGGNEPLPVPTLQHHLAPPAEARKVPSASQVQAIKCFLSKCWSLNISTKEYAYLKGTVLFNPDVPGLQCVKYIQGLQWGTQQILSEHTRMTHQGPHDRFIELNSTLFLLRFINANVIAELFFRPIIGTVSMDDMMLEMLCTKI
DAX1 inh-2 – blocks DAX1 repression of SF-1 activated StAR promoter; HEK293T StAR-luciferase reporter, SF-1/DAX-1 repression relief; inhibition, % at 6.8 µM; 370,000 compounds, 1.1% hits; AID 652010;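 active = inhibition above the mean over all tested compounds plus 3 SD, cut at about 3.6% in these data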;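 also: 0% = DAX-1 cells with DMSO and 100% = cells lacking DAX-1 with DMSO; higher inhibition means more luminescence from relief of DAX-1 repression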
hgDAF-12 ag – hgDAF-12 agonism, primary luciferase screen; activation, % at 6.8 µM; 370,000 compounds, 1.8% hits; HEK293 GAL4-hgDAF12 UAS-luciferase reporter, agonist luminescence; normalized to butyrate control; AID 687014;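 active = activation above a cutoff set at the mean of all screened compounds plus 3 SD, cut at about 10% in these data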;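 also: 0% = DMSO wells and 100% = sodium butyrate wells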
GAA850 FXN act – frataxin GAA850 promoter activation; activation, % at 6 µM; AID 540364; HEK293 lucGAA850 FXN promoter luciferase reporter, 24 h; percent of 10 µM SAHA response; 360,000 compounds, 0.56% hits;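 active = activation above the average of all compounds screened plus 3 SD, cutoff fixed separately per campaign, cut at about 7.5% in these data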;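 also: 0% = DMSO wells and 100% = 10 µM SAHA wells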
ssDAF12 agonist – S. stercoralis DAF-12 activation, primary screen; HEK293 ssDAF-12/GRIP1 lit1-tk-luc reporter, luminescence; % of 3 µM dafachronic acid response; activation, % at 6.8 µM; 370,000 compounds, 1% hits; AID 652126;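 active = activation above the mean over all tested compounds plus 3 SD, cut at about 0.9% in these data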;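 also: 0% = DMSO-only wells and 100% = 3 µM delta7-dafachronic acid wells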
hcDAF-12 act – activators of H. contortus DAF-12 nuclear receptor; HEK293 hcDAF-12 lit1-tk-luc reporter, luminescence; 0% DMSO, 100% Δ7-dafachronic acid; activation, % at 6.8 µM; 370,000 compounds, 1.4% hits; AID 652067;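 active = activation above the mean of all tested compounds plus 3 SD, cut at about 5.5% in these data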;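 also: 100% = response to 3 µM Δ7-dafachronic acid high control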
DAX1 conf – confirmation of human DAX1 (NR0B1) inhibitors | HEK293T StAR-promoter luciferase reporter, SF-1/DAX-1 repression | AID 652134 | shares compounds with DAX1 inh-2 | 2,400 compounds, 87% hits | inhibition, % at 6.8 µM;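 active = inhibition above the average of every tested compound plus 3 SD, cut at about 3.8% in these data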;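 also: 0% = DAX-1 cells with DMSO and 100% = no DAX-1 control cells with DMSO; active compounds raise luminescence by relieving repression of the StAR reporter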
SF1 AF2mut Luc – counter-screen for DAX1 inhibitors: nonselective inhibitors with SF-1 AF2 mutant | shares compounds with DAX1 inh-2 | 2,400 compounds, 78% hits | AID 652136 | HEK293 StAR-luciferase, luminescence | inhibition, % at 6.8 µM;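 active = inhibition above the mean of all tested compounds plus 3 SD, cut at about 3% in these data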;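 also: 0% = DAX-1 transfected cells with DMSO and 100% = cells without DAX-1 with DMSO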
LXRb hcDAF ctr – LXR-beta agonism as hcDAF-12 counter-screen | 3,400 tested, under 10 active | AID 743027 | shares compounds with hcDAF-12 act | HEK293 Gal4-LXR tk-luc reporter, luminescence, 24 h; normalized: DMSO 0%, positive control 100% | activation, % at 6.8 µM;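 active = mean percent activation of the reporter above a cutoff set as the average over tested compounds plus their standard deviation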
hcDAF12 ag – hcDAF-12 agonism, confirmation assay; shares compounds with hcDAF-12 act; AID 743032; activation, % at 6.8 µM; 3,400 compounds, 61% hits; HEK293 hcDAF-12 lit1-tk-luc reporter, luminescence; % of Δ7-dafachronic acid response;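 active = mean activation across triplicate tests above the threshold derived from the earlier primary screen, cut at about 5.5% in these data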;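 also: 0% = DMSO only wells and 100% = 3 µM Δ7-dafachronic acid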
hgDAF12 ag – confirmation of H. glycines DAF-12 agonists | 3,300 compounds, 80% hits | shares compounds with hgDAF-12 ag | activation, % at 6.8 µM | HEK293 GAL4-hgDAF12 luciferase reporter, agonist mode; percent of butyrate response;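 active = mean activation over triplicate wells above the hit cutoff derived from the earlier primary screen, cut at about 11% in these data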;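 also: 0% = DMSO low control and 100% = 2 mM sodium butyrate high control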
LXR ag 2 – activates human LXR-beta, counter-screen for DAF-12 agonists; shares compounds with hgDAF-12 ag; HEK293 Gal4-LXR luciferase reporter, 24 h; activation, % at 6.8 µM; 3,300 tested, under 10 active;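 active = mean activation of the triplicate above a set limit carried over from the primary screen, none filed active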
* marks the source's active call; other numbers are inactive results; · = no result given. This is a sample that favours compounds with a hit; in the whole collection about 4.5% have one here.

SMILES | DAX1 inh-1 | DAX1 inh-2 | hgDAF-12 ag | GAA850 FXN act | ssDAF12 agonist | hcDAF-12 act | DAX1 conf | SF1 AF2mut Luc | LXRb hcDAF ctr | hcDAF12 ag | hgDAF12 ag | LXR ag 2
CCOC(=O)N1N=C(c2ccccc2)CC1(O)C(F)(F)F (configuration not stated) | 1.4 | 1.2 | 9.9 | -0.6 | -0.8 | 1.9 | · | · | · | · | · | ·
CCC(CO)Nc1ccn2nc(-c3ccccc3)cc2n1 (configuration not stated) | · | 9.5* | 18.2* | 1.4 | -0.4 | 2.5 | 8.9* | 7.2* | · | · | 15.9* | 0.6
Cc1ccc2c(c1)C1CS(=O)(=O)N(C3CCCC3)C(=O)N1C2 (configuration not stated) | · | 0.6 | 3.4 | · | -0.5 | 1.7 | · | · | · | · | · | ·
Cc1ccc(NC(=O)NNC(=O)CSC2CCc3ccccc32)c(C)c1 (configuration not stated) | · | 1.8 | -0.8 | · | -0.2 | 1.9 | · | · | · | · | · | ·
c1ccc(-c2ncc3c(ccc4ccccc43)n2)cc1 | 4.1 | 6.3* | 16.7* | 1.9 | 3.6* | 23.4* | 12.1* | 3.8* | · | · | 16.9* | 1.1
CCCn1cnc2cc(NC(=O)c3ccco3)ccc21 | 0.2 | 5.5* | 14.6* | 4.0 | 1.2* | 6.6* | 3.4 | 3.8* | 0.3 | 3.1 | 10.1 | 0.3
C=CCn1c(COc2ccc(C)cc2)nnc1SCC(=O)Nc1ccc(Oc2ccccc2)cc1 | · | -1.1 | 1.0 | · | -1.7 | -1.6 | · | · | · | · | · | ·
O=C(NC1CCCCC1)c1cccs1 | -0.6 | 0.5 | 2.0 | 0.5 | -0.9 | -0.8 | · | · | · | · | · | ·
C/C(=N\NC(=O)c1ccoc1C)c1cccnc1 | 3.9 | 5.5* | 14.2* | 5.5 | 0.3 | 4.8 | 1.9 | 1.5 | · | · | 3.5 | 0.1
CC(=O)Oc1ccc(/C=N/NC(=S)Nc2ccccc2)cc1 | 2.7 | 5.0* | 17.2* | 2.9 | -0.5 | 5.6 | 14.8* | 8.4* | · | · | 16.4* | 0.8
CCCCCCCCN1C(=O)N2Cc3ccc(C)cc3C2CS1(=O)=O (configuration not stated) | · | 0.1 | 1.9 | · | -1.3 | -1.0 | · | · | · | · | · | ·
O=C(Nc1ccc2c(c1)OCO2)C(=O)c1c[nH]c2ccccc12 | 1.9 | 17.9* | 13.5* | 2.6 | 0.8 | 9.3* | 16.7* | 6.5* | · | · | 18.7* | 1.1
COc1cc(NC(=O)c2ccccc2)c(C)cc1NC(=O)CSc1nnc(-c2cnccn2)n1-c1ccc(C)cc1 | · | -1.9 | -3.2 | · | -1.2 | -1.3 | · | · | · | · | · | ·
CCCCCCn1cc(CN2CC=CS2(=O)=O)nn1 | · | 0.2 | 5.0 | · | -2.0 | -1.2 | · | · | · | · | · | ·
C/C(=N\NC(=O)c1cccs1)c1ccc(C(=O)O)s1 | 2.0 | 8.0* | 14.9* | 6.0 | -0.1 | 7.0* | -0.7 | -0.5 | -0.3 | 0.7 | 6.6 | 0.2
CCOc1ccc(NC(=O)CSc2nccn2Cc2ccco2)cc1 | 1.2 | -2.5 | 6.2 | 2.5 | -0.6 | 2.0 | · | · | · | · | · | ·
CCOC(=O)c1sc(=NC(=O)c2ccccc2)n(C)c1C | 2.9 | 4.6* | 13.3* | 5.4 | 2.2* | 15.7* | 14.9* | 9.6* | 1.3 | 14.1* | 18.0* | 0.9
CCCCCCCCN1C(=O)[C@@H](CC(=O)NCc2cccs2)C[C@@]2(C(=O)OC)C1=C[C@H](COCc1ccccc1)O[C@@H]2C | · | 0.2 | 0.0 | · | 0.7 | -1.9 | · | · | · | · | · | ·
